From PubChem BioAssay (NCI)
This is part of a sample that, as a whole, favours compounds with a hit. Of some 83,000 tested, about 20% had one in any assay.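 The test compound was applied at a single concentration to cells in 96-well plates for 48 hours, and percent growth was recorded.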 A number with no mark means an inactive call. Activity calls are given as the source filed them. The calls were made as follows: active = growth percent below 10; inactive = the rest.

Tests used:
Experiment in all cases: NCI-60 one-dose screen, 48 h (100 = growth as untreated, 0 = no growth, -100 = all killed)
Conditions in all cases: 10 µM unless noted
NCI-H23 lung = system: NCI-H23 lung
NCI-H226 lung = system: NCI-H226 lung
NCI-H322M lung = system: NCI-H322M lung
HOP-62 NSCLC = system: HOP-62 NSCLC
NCI-H460 lung = system: NCI-H460 lung
HOP-92 NSCLC = system: HOP-92 NSCLC
NCI-H522 lung = system: NCI-H522 lung
A549/ATCC NSCLC = system: A549/ATCC NSCLC
786-0 renal = system: 786-0 renal
COLO 205 colon = system: COLO 205 colon
DU-145 prostate = system: DU-145 prostate
K-562 leukemia = system: K-562 leukemia
MALME-3M melanoma = system: MALME-3M melanoma
MDA-MB-231 breast = system: MDA-MB-231 breast
RXF 393 renal = system: RXF 393 renal
SF-268 CNS = system: SF-268 CNS
SF-295 CNS = system: SF-295 CNS
SF-539 CNS = system: SF-539 CNS
M14 melanoma = system: M14 melanoma

SMILES	growth (NCI-H23 lung) [%]	growth (NCI-H226 lung) [%]	growth (NCI-H322M lung)	growth (HOP-62 NSCLC) [%]	growth (NCI-H460 lung)	growth (HOP-92 NSCLC)	growth (NCI-H522 lung)	growth (A549/ATCC NSCLC) [%]	growth (786-0 renal) [%]	growth (COLO 205 colon)	growth (DU-145 prostate) [%]	growth (K-562 leukemia)	growth (MALME-3M melanoma) [%]	growth (MDA-MB-231 breast) [%]	growth (RXF 393 renal)	growth (SF-268 CNS) [%]	growth (SF-295 CNS)	growth (SF-539 CNS)	growth (M14 melanoma)
O=C1CCC(=O)N1Cc1ccccc1	86.7	89.5	98.2%	107	106%	89.9%	102%	102	104	111%	105	108%	110	98	87%	94.7	102%	105%	94.7%
c1ccc2c(c1)Oc1ccccc1C2C1c2ccccc2Oc2ccccc21	90.6	103	94.1%	89.6	95.9%	94.8%	87.6%	88.3	94.1	99.5%	93.6	93.6%	108	93.1	94.2%	97.2	96.1%	96.5%	99.1%
CCOC(=O)CC/C(C)=N\Nc1ccc([N+](=O)[O-])cc1	99.5	67.9	77.3%	63.2	27.1%	89.8%	38.8%	24.4	72.9	34.7%	88.6	6.98% (active)	104	80.8	97.5%	73.5	60%	69.8%	29.3%
COc1ccc(Cl)cc1NC(N)=S	94.6	107	108%	110	109%	92.2%	80.7%	103	102	127%	108	104%	104	104	112%	99.5	106%	99.8%	105%
O=C1OC(c2ccccc2)=N/C1=C\c1ccc([N+](=O)[O-])cc1	100	93.6	96.2%	90.1	94.6%	87.1%	94.9%	120	98.6	109%	109	112%	89	94.1	101%	101	103%	99.2%	95.4%
O=C(/C=C/CN1CCOCC1)Nc1cc2c(Nc3cccc(Cl)c3F)ncnc2cc1OCCOC(F)F	85.4	80.1	4.9% (active)	70.5	93%	18.9%	6.03% (active)	52.7	53.4	95.1%	49.5	76%	64.4	68.6	68.4%	65.2	81.2%	81.4%	94.3%
COc1ncc(-c2ccc3ncnc(Nc4cccc(Cl)c4)c3c2)cc1NS(=O)(=O)C1CC1	54.2	24.1	-5.8% (active)	43.9	28.3%	-7.31% (active)	12.2%	26.3	62.6	31.4%	26	60.5%	15.9	37.9	1.04% (active)	43	34.2%	27%	56.6%
COc1cc(C(=O)CCCl)ccc1O	91.8	88.9	106%	112	106%	95.6%	-24.2% (active)	102	106	109%	107	97.4%	88.7	94.3	98.2%	96.1	100%	94.7%	111%
CC(C)CCC[C@@H](C)[C@H]1CC[C@H]2[C@@H]3CC[C@H]4C/C(=N/O)CC[C@]4(C)[C@H]3CC[C@]12C	107	92.1	103%	92.8	106%	101%	104%	73.1	102	108%	116	91.2%	104	98.8	102%	110	101%	109%	104%
Cc1sc2nc(CSc3nnc(-c4ccco4)o3)[nH]c(=O)c2c1C	121	102	131%	115	108%	106%	104%	101	111	109%	114	75.6%	128	106	98.3%	106	107%	122%	122%
Cc1cc(C)c2c(=O)[nH]c(SCC(=O)Nc3cccc(S(=O)(=O)N(C)C)c3)nc2n1	104	91.9	122%	97.8	107%	88.3%	96.3%	95	93.2	90.9%	101	94.1%	95.8	87.6	58.4%	114	139%	97.3%	100%
O=C(c1c[nH]c2ccccc12)C(Sc1nc2ccccc2c(=O)[nH]1)c1ccccc1 (stereo not drawn)	116	95.9	121%	89.6	110%	91.7%	93.7%	93.4	104	96.9%	94.3	101%	88.7	91.6	26.1%	105	93.1%	89.2%	104%
CCc1c(C(=O)Nc2ccc3ccccc3c2)[nH]c(C)c1C(C)=O	85.8	95.7	98.9%	96.1	101%	92.3%	68.7%	89.6	104	111%	107	81.2%	95.7	93.3	96.7%	110	102%	96.2%	93.8%
C#CCC1(c2ccc(F)c(F)c2)NS(=O)(=O)c2ccccc21 (stereo not drawn)	98.1	103	90.5%	86.2	108%	106%	65.5%	76.9	101	110%	107	89.4%	93.7	109	114%	102	105%	104%	107%
CC1CCN(C(=O)CSc2nc3sc4c(c3c(=O)[nH]2)CCCC4)CC1	113	100	104%	103	120%	88.2%	89.9%	106	110	112%	101	86.1%	109	105	117%	113	88.4%	98.2%	109%
COc1cc2c(cc1OCCCCn1c(-c3cc(=O)c4ccccc4o3)nc3ccccc31)N=C[C@@H]1CCCN1C2=O	101	101	108%	105	112%	66.5%	66.7%	90.5	108	104%	118	72.3%	109	87.7	51.3%	107	113%	118%	105%
COc1ccc(/C(=N\O)c2cc(OC)c(OC)c(OC)c2)c(OC)c1N	34.7	78.2	48.4%	39.7	6.35% (active)	78.7%	-9.39% (active)	43.2	34.7	-0.741% (active)	15.3	7.11% (active)	48.9	36.9	16.8%	42.1	-9.97% (active)	-35.2% (active)	7.17% (active)
